# PubChem BioAssay (NCATS)
# Results filed as inconclusive are left out. Activity calls are given as the source filed them. Calls follow the shape of the dose curve; as a rule, active = well fitted inhibition curve with a large enough effect; inconclusive = small, poorly fitted or top-dose-only effect; inactive = no such curve, though single readings can be large or run the other way. Where a SMILES comes first, the peptide text is derived from it. The star is where a group is joined. βNA = c1ccc2cc(N*)ccc2c1; Cbz = O=C(OCc1ccccc1)*
# Test: P-glycoprotein substrates identified in KB-3-1 adenocarcinoma cell line, qHTS therapeutic library screen (AID 1346986); also: nearly all actives have a fitted effect of over 60% in size;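 also: potency is for cytotoxicity meaning loss of cell viability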
# Conditions: KB-3-1 parental cells viability, CellTiter-Glo, 72 h; series mostly up to 44.5 µM
# In short: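 72 h cell-killing screen, 500 cells/well, CellTiter-Glo luminescence. Paired lines KB-3-1/KB-8-5-11; P-gp dependence checked by tariquidar co-treatment and HEK-293 MDR-19 versus empty-vector cells.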
# Potency is read from the fitted curve at half-maximal effect.
Structure (SMILES),Potency,outcome
Cc1c(F)cc(C(=O)NC2CC2)cc1-c1ccc(C(=O)NCC(C)(C)C)cn1,920 nM (active),–
COc1cc(CCCO)ccc1O[C@@H]1O[C@H](CO)[C@@H](O)[C@H](O)[C@H]1O,–,inactive
CC1(C)O[C@H]2CC(=O)OC[C@@]23C1=C(O)C(=O)[C@]1(C)C3CC[C@@]2(C)[C@H](c3ccoc3)OC(=O)[C@H]3O[C@]321 (some centres not stated),–,inactive [at 17.4 µM]
CC/C=C/C(O)C(O)C1=C(C)C(=O)C2(O1)C(=O)NC(OC)(C(=O)c1ccccc1)C2O (configuration not stated),–,inactive [at 17.4 µM]
COc1cc(/C=C/C(=O)O[C@H]2C[C@@H]3C(C(=O)O)=CO[C@@H](O[C@@H]4O[C@H](CO)[C@@H](O)[C@H](O)[C@H]4O)[C@@H]3[C@H]2C)ccc1O,–,inactive [at 17.4 µM]
CC(=O)O[C@@H]1[C@H](O[C@@H]2O[C@H](CO)[C@@H](O)[C@H](O)[C@H]2O)[C@@H](O[C@@H]2O[C@@H](C)[C@H](O)[C@@H](O[C@@H]3O[C@H](CO)[C@@H](O)[C@H](O)[C@H]3O)[C@H]2O)[C@H](OC(=O)[C@]23CCC(C)(C)C[C@H]2C2=CCC4[C@@]5(C)C[C@H](O)[C@H](O[C@@H]6O[C@H](C(=O)O)[C@@H](O)[C@H](O)[C@H]6O)[C@@](C)(C(=O)O)C5CC[C@@]4(C)[C@]2(C)CC3)O[C@@H]1C (some centres not stated),–,inactive [at 9.29 µM]
CC(C)CC(NC(=O)OCc1ccccc1)C(=O)NC(CC(C)C)C(=O)NC(CCC(=O)O)C(=O)Nc1ccc2ccccc2c1 (stereo not drawn) (Cbz-Leu-Leu-Glu-βNA; configuration not given here),–,inactive
